From PubChem BioAssay (NCI)
Compounds without any hit were thinned out: in the full panel of roughly 83,000, 20% have a hit.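 Note: values are percent growth. 100 is the growth of untreated cells, values between 100 and 0 indicate rising inhibition; between -100 and 0 indicates cell death.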 A number with no mark means an inactive call. Activity calls are given as the source filed them. The calls were made as follows: active = growth percent below 10; inactive = the rest.

The molecules below were run on MDA-MB-468 breast (assay: NCI-60 one-dose screen, 48 h (100 = growth as untreated, 0 = no growth, -100 = all killed)). Conditions: 10 µM unless noted.
In the case of `Cc1ccc(-c2n[nH]c(=O)c3noc(-c4ccc(C)cc4)c23)cc1`, the growth is reported as -8.93% (active). Molecule `Nc1nc(N)c2c(n1)NC(c1cccc(Nc3ccnc4cc(C(F)(F)F)ccc34)c1)CC(c1ccc(Cl)cc1)=N2` (stereo not given) has a growth of 21.5%. In the case of `COc1ccccc1/C=C1\COc2ccc(O)cc2C1=O`, the growth is reported as 68.7%. `COC(=O)[C@@H]1CC[C@]2(C)[C@H](CC[C@@H]3O[C@@]32C)[C@@]1(C)CC(=O)c1ccoc1` was tested, and the growth was 95.7%. Work on `CCOC(=O)c1cc(C(=O)c2cc(OC)c(OC)c(OC)c2)n2ncc3ccccc3c12` yielded a growth of 66%. In the case of `O=c1onc(-c2ccccc2)c2ccccc12`, the growth is reported as 108%. In the case of `N#Cc1nc(-c2ccccc2)oc1N1CC[C@@H](CO)C1`, the growth is reported as 95.2%. For `CC(=O)Nc1nc(C(=O)N2N=C(C)/C(=C/c3ccc(Cl)cc3)C2=O)cs1`, the growth was 103%. `c1ccc(Cc2cccc[n+]2C(c2ccccc2)c2ccccc2)cc1` was tested, and the growth was -6.43% (active). `COc1ccc(/C=C(\C#N)c2cc3ccccc3n2C)cc1` gave a growth of 27.6%. Molecule `CCN(CC)CCCNc1cc(OC)cc2nc3cc(Cl)ccc3nc12` has a growth of 11%. Molecule `COc1cccc(/C=C/C(=O)c2c(C)nc3ccccc3c2/C=C/c2ccc(C)cc2)c1OC` has a growth of 58.3%. `COC1=CC(=O)C(OC)=C(O)C1=O` was tested, and the growth was 91.8%. In the case of `C[N+]1=C(/C=C/c2ccccc2Cl)C(C)(C)c2ccccc21`, the growth is reported as 88.1%. `Cc1ccc(Cc2cnc(NC(=O)/C=C/c3ccc(C)o3)s2)cc1` was tested, and the growth was -0.221% (active). For `Nc1nnc2cc(F)ccc2n1`, the growth was 122%. `COc1cc(C(=O)/C=C/c2c(-c3ccc(F)cc3)nc3sc(C)cn23)cc(OC)c1OC` gave a growth of 14.1%. For `N#Cc1c(NC(=O)c2cccc(Br)c2)sc2c1CCCC2`, the growth was 59.3%. `CC(C)(C)c1cc(C(=O)Nc2cc3ccccc3cc2C(=O)NCCN)cc(C(C)(C)C)c1` was tested, and the growth was -87.6% (active). For `COc1ccc(-c2nc(SC(C)C)nc(NNC(N)=O)c2C#N)cc1`, the growth was 80.5%. Work on `C[C@]12CC[C@@H]3c4ccc(O)cc4CC[C@H]3[C@@H]1CC[C@@H]2NS(=O)(=O)c1ccc(C(F)(F)F)cc1` yielded a growth of 53%. `CC(=O)N1c2ccccc2NC2=C(C(=O)N(C)C2(C)C)C1C` (stereo not given) showed a growth of 19.2%. `O=C1/C(=C/c2ccccc2[N+](=O)[O-])COc2ccc(O)cc21` was tested, and the growth was -9.15% (active). `Cn1ccnc1C(=O)/C=C/c1ccc(CC(=O)NC2CCCCC2)cc1` was tested, and the growth was -6.65% (active). With `CC1=CC2OC34COC3CC(OC(=O)C(F)(F)F)C4(C)C2(C)CC1` (stereo not given) the growth was 87.5%. Work on `COc1ccc(CNC(=O)C(O)C(Cc2ccccc2)NC(=O)c2[nH]c3ccccc3c(=O)c2C)cc1OC` (stereo not given) yielded a growth of 102%. In the case of `COc1ccc(/C=C/C(=O)c2ccc(NC(=O)CSc3nnc(-c4ccc(Cl)cc4)n3-c3ccccc3)cc2)cc1`, the growth is reported as 94.8%. `CS(=O)(=O)c1ccc(/C=C\C(=O)O)cc1` showed a growth of 93.6%. Work on `CC(=O)c1cc(Cl)ccc1O` yielded a growth of 97.5%. `COc1cc(NC(=O)CSc2nc3ccccc3c(=O)n2CCc2ccccc2)cc(OC)c1OC` was tested, and the growth was 29.9%. With `COc1ccc2c(O)cc3c(c2c1)[C@H](CCl)CN3C(=O)c1cc2cc(NC(=O)CCN3CCOCC3)ccc2[se]1` the growth was -25.3% (active). With `C=C1CC[C@@H]2C(C)(C)[C@@H](O)CC[C@@]2(C)[C@@H]1COc1ccc2ccc(=O)oc2c1` the growth was 53.1%. In the case of `CCCN1C(=O)/C(=c2\sc3n(c2=O)C2C(NN=3)N(CC)C(=O)N2CC)c2ccccc21` (stereo not given), the growth is reported as 4.78% (active). For `CCCCCCCCCCCCCCCC[n+]1cccc(C#N)c1`, the growth was -27.5% (active). `Cc1ccc(C(=O)c2oc3ccc4c(C)cc(=O)oc4c3c2C)cc1` was tested, and the growth was 16%. `Cc1ccc(S(=O)(=O)Oc2ccc3sc4cccc(NCCN(C)C)c4c(=O)c3c2)cc1` was tested, and the growth was -91.7% (active). In the case of `CC(C)[C@H]1CCC2=C3CC[C@]45OC(=O)[C@@]6(CCC(C)(C)C[C@H]64)CC[C@@]5(C)[C@]3(C)CC[C@@]21C`, the growth is reported as 76.4% [100 µM]. `Nc1ccc2c(c1)Cc1cc(NC(=O)C(F)(F)F)ccc1-2` was tested, and the growth was 75.7%. Molecule `Cc1cc(Nc2ccc(Cl)c(Cl)c2)nc(N)n1` has a growth of 54.5%. In the case of `CCN(CC)CCNc1ccc(Cl)cc1Cl`, the growth is reported as 108%.
